Among the data in PubChem BioAssay (NCI) are growth values, retold here.

Some test systems named below: SR leukemia; RPMI-8226 leukemia; OVCAR-8 ovarian; OVCAR-5 ovarian; OVCAR-4 ovarian; SK-OV-3 ovarian; IGROV1 ovarian; OVCAR-3 ovarian; HS 578T breast; T-47D breast; BT-549 breast; MDA-MB-435 melanoma; SW-620 colon; MCF7 breast; HCT-116 colon; HCC-2998 colon; KM12 colon; MDA-MB-468 breast; NCI/ADR-RES ovarian.
Common to all, as to experiment: NCI-60 one-dose screen, 48 h (100 = growth as untreated, 0 = no growth, -100 = all killed)
Holding throughout (conditions): 10 µM unless noted

The structures appear in SMILES notation. About 83,000 compounds went through this panel and 20% of them were active in at least one assay; those are over-represented in the sample as a whole.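 The endpoint reported here, percent growth, reads 100 for growth as untreated, 0 for no net growth and -100 for all cells dead.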 Values without a mark were called inactive. Activity calls are given as the source filed them. Rule for the calls: active = growth percent below 10; inactive = the rest.

`COC(=O)/C=C/c1cccc2c1C(=O)NC(C)(c1cc3cc4ccccc4cc3oc1=O)N2` (configuration not stated): the growth in the test with SR leukemia was 28%; in the test on RPMI-8226 leukemia, 40.2%; with OVCAR-8 ovarian, 54.3%; in the test with OVCAR-5 ovarian, 63.3%; in the test on OVCAR-4 ovarian it was 5.78% (active); with SK-OV-3 ovarian, 95.6%. For the same compound, the growth in the test with IGROV1 ovarian is 65.2%; with OVCAR-3 ovarian, 32%; in the test with HS 578T breast, 29.5%; in the test with T-47D breast, 71.8%; in the test on BT-549 breast it was 45.2%; in the test on MDA-MB-435 melanoma, 76.1%. Besides, the growth was 54.3% in the test on SW-620 colon; 47.2% with MCF7 breast; 44.5% with HCT-116 colon; 68.5% in the test with HCC-2998 colon; 53.7% in the test on KM12 colon; 41% in the test with MDA-MB-468 breast.

Take `Cc1ccccc1[C@H]1C(C(=O)c2ccc(Cl)cc2)C2(N[C@@H]1c1ccccc1)C(=O)Nc1ccc(Br)cc12` (some centres not stated): the growth in the test with SR leukemia was -21.5% (active); in the test on RPMI-8226 leukemia, -10.5% (active); in the test on OVCAR-8 ovarian, 2.36% (active); with OVCAR-5 ovarian, 5.07% (active); in the test with OVCAR-4 ovarian, 14.6%; in the test with SK-OV-3 ovarian it was 33.4%. Also, the growth is 13.4% with IGROV1 ovarian; -30.7% (active) in the test with OVCAR-3 ovarian; 10.7% with HS 578T breast; 22.6% in the test on T-47D breast; 13.1% with BT-549 breast; 3.21% (active) in the test on MDA-MB-435 melanoma. The growth is 13.3% in the test on SW-620 colon; -6.57% (active) in the test with MCF7 breast; -71.6% (active) with HCT-116 colon; -22.1% (active) with HCC-2998 colon; 3.4% (active) with KM12 colon; -26.1% (active) with MDA-MB-468 breast.

Consider `Nc1nnc(-c2c[nH]c3ncc(Br)cc23)c(-c2c[nH]c3ccc(F)cc23)n1`, for which the growth is 13.6% in the test on SR leukemia; 33.7% in the test on RPMI-8226 leukemia; 39% in the test with OVCAR-8 ovarian; 48.6% in the test with OVCAR-5 ovarian; 59.6% in the test with OVCAR-4 ovarian; 80.5% with SK-OV-3 ovarian. The growth is 37.4% in the test on IGROV1 ovarian; 33.2% in the test on OVCAR-3 ovarian; 28% with HS 578T breast; 38.2% in the test on T-47D breast; 54.4% in the test on BT-549 breast; 20.9% with SW-620 colon. In addition, the growth in the test with MCF7 breast was 18.6%; in the test on HCT-116 colon it was 26%; in the test with HCC-2998 colon, 45.9%; with KM12 colon, 30.5%; in the test with MDA-MB-468 breast, 13.1%.

On to `COc1c(F)ccc(C(=O)Nc2ccc3nc(NC(=O)C4CCCN(S(=O)(=O)c5ccc(C(F)(F)F)cc5)C4)sc3c2)c1F` (configuration not stated), for which the growth was 43.4% with SR leukemia; 54.3% in the test with RPMI-8226 leukemia; 95.8% in the test with OVCAR-8 ovarian; 100% in the test with OVCAR-5 ovarian; 69.1% with OVCAR-4 ovarian; 103% in the test with SK-OV-3 ovarian. Besides, the growth is 70.5% in the test with IGROV1 ovarian; 78.2% in the test with OVCAR-3 ovarian; 51.4% in the test with HS 578T breast; 59.7% with T-47D breast; 68.7% with BT-549 breast; 94.2% in the test on MDA-MB-435 melanoma. Further, the growth with SW-620 colon was 95.1%; in the test with HCT-116 colon, 63.4%; with HCC-2998 colon, 99.2%; with KM12 colon, 75.2%; with MDA-MB-468 breast, 104%.

In the case of `CC(C)CSc1nc(NCCc2c[nH]c3ccccc23)c(C#N)c(-c2ccc(Cl)cc2)n1`, the growth in the test on SR leukemia was 7.81% (active); with RPMI-8226 leukemia, 36.3%; with OVCAR-8 ovarian, 76.2%; in the test on OVCAR-5 ovarian, 80.5%; in the test on OVCAR-4 ovarian it was 78.3%; in the test on SK-OV-3 ovarian, 81.7%. In addition, the growth is 96.2% with IGROV1 ovarian; 76.4% in the test with OVCAR-3 ovarian; 51.6% with HS 578T breast; 31.7% in the test with T-47D breast; 83.5% with BT-549 breast; 72.5% in the test with MDA-MB-435 melanoma. For the same compound, the growth in the test with SW-620 colon is 24.9%; in the test on MCF7 breast, 16.4%; in the test with HCT-116 colon, 19.5%; with HCC-2998 colon, 52.3%; in the test with KM12 colon, 35.1%; in the test on MDA-MB-468 breast, 53.9%.

Turning to `CN(C)c1nc(NCCNS(=O)(=O)c2ccc(C3=Nc4c(N)nc(N)nc4NC(c4ccc(Cl)cc4)C3)cc2)nc(Nc2ccc(F)cc2)n1` (configuration not stated), the growth in the test with SR leukemia was 0.305% (active); in the test on RPMI-8226 leukemia it was -2.32% (active); in the test on OVCAR-8 ovarian, 46.2%; with OVCAR-5 ovarian, 72.6%; in the test with OVCAR-4 ovarian, 45.6%; in the test with SK-OV-3 ovarian, 90.3%. Also, the growth with IGROV1 ovarian was 51.5%; in the test on OVCAR-3 ovarian, 51.9%; in the test on NCI/ADR-RES ovarian it was 94.4%; with T-47D breast, 33.8%; with BT-549 breast, 15.4%; with MDA-MB-435 melanoma it was 32.3%. The growth in the test on SW-620 colon is 33.4%; in the test with MCF7 breast it was 2.35% (active); with HCT-116 colon, 15.3%; with HCC-2998 colon it was -0.0718% (active); with KM12 colon it was 19.4%; in the test with MDA-MB-468 breast it was -35.5% (active).

In the case of `C/C(=N\N=C1/C(=O)Nc2ccccc21)c1ccc2c(c1)Nc1ccccc1S2`, the growth in the test on SR leukemia was 44.5%; in the test on RPMI-8226 leukemia it was 38.7%; with OVCAR-8 ovarian, 56%; in the test with OVCAR-5 ovarian, 83.7%; in the test with OVCAR-4 ovarian, 37.4%; in the test on SK-OV-3 ovarian, 101%. Besides, the growth in the test on IGROV1 ovarian was 45.6%; in the test with OVCAR-3 ovarian, 34.9%; in the test with NCI/ADR-RES ovarian it was 59.4%; with T-47D breast it was 26.8%; in the test with BT-549 breast it was 43.9%; with MDA-MB-435 melanoma it was -52.5% (active). The growth is 63.5% in the test with SW-620 colon; 22.2% in the test on MCF7 breast; 16.2% in the test with HCT-116 colon; 75.7% with HCC-2998 colon; 66.4% in the test on KM12 colon; 34.6% in the test on MDA-MB-468 breast.

`CC(C)c1sc(NC(=O)c2cc(NC(=O)c3cc(NC(=O)c4cscn4)cn3C)cn2C)nc1C(=O)NCCCN(C)C`: the growth was -8.69% (active) in the test with SR leukemia; 94.5% with RPMI-8226 leukemia; 2.77% (active) in the test with OVCAR-8 ovarian; 10.5% in the test on OVCAR-5 ovarian; 18.7% with OVCAR-4 ovarian; -14.5% (active) in the test on SK-OV-3 ovarian. In addition, the growth was 13.3% with IGROV1 ovarian; 3.57% (active) in the test on OVCAR-3 ovarian; 23.3% in the test with HS 578T breast; 13% in the test with T-47D breast; -7.36% (active) with BT-549 breast; 2.17% (active) in the test with MDA-MB-435 melanoma. The growth was 20.5% with SW-620 colon; 24.5% in the test on MCF7 breast; -79.5% (active) with HCT-116 colon; -74.9% (active) in the test on HCC-2998 colon; 59.2% with KM12 colon; -62.7% (active) in the test with MDA-MB-468 breast.
